# Test results reported in PubChem BioAssay (NCI).
# About 83,000 compounds went through this panel and 20% of them were active in at least one assay; those are over-represented in the sample as a whole.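 Activity criterion: percent growth below 10, measured after cells in 96-well plates were exposed to a single compound concentration for 48 hours.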 Values without a mark were called inactive. The source made the active and inactive calls.
# System: SR leukemia
# Assay: NCI-60 one-dose screen, 48 h (100 = growth as untreated, 0 = no growth, -100 = all killed)
# Conditions: 10 µM unless noted
row,SMILES,growth
1,CC(=O)OCC1O[C@@H]([S-])C(OC(C)=O)[C@H](OC(C)=O)[C@@H]1OC(C)=O.[Au+].c1ccc(CN2[CH-]N(Cc3ccccc3)C(c3ccccc3)=C2c2ccccc2)cc1,-29.1% (active)
2,N#C[S-].[Au+].c1ccc(CN2[CH-]N(Cc3ccccc3)C(c3ccccc3)=C2c2ccccc2)cc1,-8.44% (active)
3,CC(=O)OCC1OC([S-])C(OC(C)=O)C(OC(C)=O)C1OC(C)=O.[Au+].c1ccc(CN2[CH-]N(Cc3ccccc3)C(c3ccccc3)=C2c2ccccc2)cc1,-8.38% [4.75 µM] (active)

# System: OVCAR-4 ovarian
# Assay: as above
# Conditions: 10 µM unless noted
row,SMILES,growth
1,NC(=O)c1c(Br)c(Br)c(Br)c(Br)c1C(=O)O (tested in a mixture with another compound),94.3%
2,C1CCC([PH+](C2CCCCC2)C2CCCCC2[PH+](C2CCCCC2)C2CCCCC2)CC1.O=C(C1[CH-]CCCC1)C1CCCC[N-]1.[Au] (stereo unspecified),18.2%
3,C1CCC([PH+](C2CCCCC2)C2CCCCC2[PH+](C2CCCCC2)C2CCCCC2)CC1.[Au].[CH-]1CCCCC1CC1CCCC[N-]1 (stereo unspecified),37.5%
